Reference: PubChem BioAssay (NCI)
This is part of a sample that, as a whole, favours compounds with a hit. Of some 83,000 tested, about 20% had one in any assay.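 Negative percent growth values reflect cell death: -40 means 40% of the cells present at the start died, and -100 means all died.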 Values without a mark were called inactive. Activity calls are given as the source filed them. How the source made its calls: active means growth percent below 10; inactive means the rest.

What follows are compounds tested on SN12C renal (assay: NCI-60 one-dose screen, 48 h (100 = growth as untreated, 0 = no growth, -100 = all killed)). Conditions: 10 µM unless noted.

SMILES | growth
CCCCC[C@H]1CC=C2C(=O)C(Cl)=C[C@@H]2CC=CCCCC(=O)O[C@@H](CCCCC)CC=C2C(=O)C(Cl)=C[C@@H]2CC=CCCCC(=O)O[C@@H](CCCCC)CC=C2C(=O)C(Cl)=C[C@@H]2CC=CCCCC(=O)O1 | 43.1% [8 µM]
Cn1c(=O)c2c(ncn2CCC(=O)Nc2ccc(F)cc2)n(C)c1=O | 105%
COc1ccc(-c2cc(-c3c(C)oc4cc5occc5c(OC)c4c3=O)nc(N)c2C#N)cc1OC | 77.6%
COc1ccc(/C=C/C(=O)NCC(C)O)cc1 (stereo unspecified) | 105%
Cc1cc(N(CCCNc2ccnc3cc(Cl)ccc23)Cc2ccco2)nc(Cl)n1 | 58.8%
Cc1c(C)c2c(c(C)c1NC(=O)CCCCCCC(=O)O)CCC(C)(CCCC(C)CCCC(C)CCCC(C)C)O2 (stereo unspecified) | 77.5%
CN(C)c1ccc(N=C2C=CC(=O)C=C2)cc1 | 92%
Fc1ccc(NCc2nnc(-c3ccc(Cl)cc3)o2)cc1 | 79.4%
COc1ccc(OCC(CO)N2CCN(c3ccccc3)CC2)cc1 (stereo unspecified) | 97.2%
CCCCC(=O)OC1CCCCC1C (stereo unspecified) | 94.1%
COc1ccc2c(c1)c(-c1nc(-c3cn(C)c4ncccc34)cs1)cn2CCN | 76.3%
COc1cccc(-c2nn(-c3ccccc3)cc2-c2ccnc(NCCNS(=O)(=O)c3cccc(F)c3)c2)c1 | 33.8%
Cc1cc(Cl)c2c(N(C)C)cccc2n1 | 102%
COc1ccccc1-n1cnc(N)c1C(=O)c1cc(OC)c(OC)c(OC)c1 | 62.3%
Cc1cc(N2CCCCC2)nc(N(CCNc2ccnc3cc(Cl)ccc23)Cc2ccco2)n1 | 24%
N#CC1=C(N)Oc2c(c(N)nn2-c2ccccc2)C1c1ccc(Cl)cc1Cl (stereo unspecified) | 99.5%
COc1ccc(NC(=O)c2ccc3c(c2)nc(-c2cc4ccccc4[nH]c2=O)n3-c2cc(C(C)(C)C)[nH]n2)cc1 | 93.2%

SMILES | growth
N#CC1=C(N)Oc2c(sc3c(F)cccc23)C1c1ccc(Cl)cc1 (stereo unspecified) | 36.2%
Cc1ccc(Cc2cnc(NC(=O)/C=C/c3cccc(C)c3)s2)cc1 | 31.4%
Oc1cccc2oc(=S)[nH]c12 | 98.6%
COc1cc(/C=C/c2cc(/C=C/c3ccc(O)c(OC)c3)n(-c3ccccc3)c(=O)n2)ccc1O | 71.4%
NC(=O)NCC1CCCCC1 | 106%
N#Cc1cnc2cc(OC[C@@H](O)CO)c(NC(=O)CC3CSSC3)cc2c1Nc1ccc(OCc2cccc(F)c2)c(Cl)c1 | -70.3% (active)
CC(=O)OCCCCCCn1c2ccccc2c2c3c(c4c5ccccc5n(C)c4c21)C(=O)N(O)C3=O | 70%
COc1ccc(-n2c(/C=C/c3ccc(O)c(OC)c3)cc(/C=C/c3ccc(O)c(OC)c3)nc2=O)cc1 | 66.6%
Cc1ccc2oc(=O)cc(-c3sc(N4CCCCC4)nc3-c3ccccc3)c2c1 | 50.2%
Nc1c2c(nc3ccc(Cl)cc13)CC(c1ccc(O)cc1)CC2=O (stereo unspecified) | 58.7%
C/C(=N\NC(=O)C(C)SC(C)C(=O)N/N=C(\C)c1cccnc1)c1cccnc1 (stereo unspecified) | 106%
O=C1CCC/C=C\C[C@H]2C=C(Cl)C(=O)/C2=C/C[C@H](CCCCC(F)(F)F)OC(=O)CCC/C=C\C[C@H]2C=C(Cl)C(=O)/C2=C/C[C@H](CCCCC(F)(F)F)O1 | -27.1% [7.5 µM] (active)
O=C1/C(=C\c2ccco2)SC(=S)N1CCc1ccc(O)cc1 | 91.6%
O=C(O)/C(=C/c1ccc(O)cc1)c1ccccc1 | 96.9%
CCCCC/C(=C\c1ccccc1)C1OC(C)C(C)O1 (stereo unspecified) | 97.2%
Cc1cc(C=O)c(C)c2c1[nH]c1ccccc12 | 95.8%

These compounds were tested on UO-31 renal in the same assay as above. Conditions: 10 µM unless noted.

SMILES | growth
C=C(C)[C@@H]1CC[C@]2(C(=O)N3CCCNCC3)CC[C@]3(C)[C@H](CC[C@@H]4[C@@]5(C)CCC(=O)C(C)(C)[C@@H]5CC[C@]43C)[C@@H]12 | 85.5%
CCCCC[C@H]1CC=C2C(=O)C(Cl)=C[C@@H]2CC=CCCCC(=O)O[C@@H](CCCCC)CC=C2C(=O)C(Cl)=C[C@@H]2CC=CCCCC(=O)O[C@@H](CCCCC)CC=C2C(=O)C(Cl)=C[C@@H]2CC=CCCCC(=O)O1 | 76.3% [8 µM]
Cn1c(=O)c2c(ncn2CCC(=O)Nc2ccc(F)cc2)n(C)c1=O | 90%
COc1ccc(-c2cc(-c3c(C)oc4cc5occc5c(OC)c4c3=O)nc(N)c2C#N)cc1OC | 45.2%
COc1cc(NC(C)CN(CC(C)C)C(C)C)c2ncccc2c1 (stereo unspecified) | 87.6%
COc1ccc(/C=C/C(=O)NCC(C)O)cc1 (stereo unspecified) | 81.9%
Cc1cc(N(CCCNc2ccnc3cc(Cl)ccc23)Cc2ccco2)nc(Cl)n1 | 36.7%
Cc1c(C)c2c(c(C)c1NC(=O)CCCCCCC(=O)O)CCC(C)(CCCC(C)CCCC(C)CCCC(C)C)O2 (stereo unspecified) | 75.7%
CN(C)c1ccc(N=C2C=CC(=O)C=C2)cc1 | 73.7%
Fc1ccc(NCc2nnc(-c3ccc(Cl)cc3)o2)cc1 | 54.3%
COc1ccc(OCC(CO)N2CCN(c3ccccc3)CC2)cc1 (stereo unspecified) | 86.4%
CCCCC(=O)OC1CCCCC1C (stereo unspecified) | 93.2%
COc1ccc2c(c1)c(-c1nc(-c3cn(C)c4ncccc34)cs1)cn2CCN | 66.6%
COc1ccc(CCN2C(=O)C(C)(C)SC2=S)cc1OC | 88.9%
Cc1nnc2nc(N)[nH]n2c1=O | 84.7%
COc1cccc(-c2nn(-c3ccccc3)cc2-c2ccnc(NCCNS(=O)(=O)c3cccc(F)c3)c2)c1 | 15.7%
Cc1cc(Cl)c2c(N(C)C)cccc2n1 | 91.1%
COc1ccccc1-n1cnc(N)c1C(=O)c1cc(OC)c(OC)c(OC)c1 | 55.2%
Cc1cc(N2CCCCC2)nc(N(CCNc2ccnc3cc(Cl)ccc23)Cc2ccco2)n1 | 40.6%

SMILES | growth
N#CC1=C(N)Oc2c(c(N)nn2-c2ccccc2)C1c1ccc(Cl)cc1Cl (stereo unspecified) | 73.8%
COc1ccc(NC(=O)c2ccc3c(c2)nc(-c2cc4ccccc4[nH]c2=O)n3-c2cc(C(C)(C)C)[nH]n2)cc1 | 86.3%
N#CC1=C(N)Oc2c(sc3c(F)cccc23)C1c1ccc(Cl)cc1 (stereo unspecified) | 41.7%
Cc1ccc(Cc2cnc(NC(=O)/C=C/c3cccc(C)c3)s2)cc1 | 33.7%
Oc1cccc2oc(=S)[nH]c12 | 72.9%
COc1cc(/C=C/c2cc(/C=C/c3ccc(O)c(OC)c3)n(-c3ccccc3)c(=O)n2)ccc1O | 58.6%
NC(=O)NCC1CCCCC1 | 92.9%
N#Cc1cnc2cc(OC[C@@H](O)CO)c(NC(=O)CC3CSSC3)cc2c1Nc1ccc(OCc2cccc(F)c2)c(Cl)c1 | 50.5%
CC(=O)OCCCCCCn1c2ccccc2c2c3c(c4c5ccccc5n(C)c4c21)C(=O)N(O)C3=O | 50%
Cc1nn2c(-c3nc4cc(Cl)c(Cl)cc4[nH]3)c(-c3ccc(F)cc3)nc2s1 | -67.1% (active)
COc1ccc(-n2c(/C=C/c3ccc(O)c(OC)c3)cc(/C=C/c3ccc(O)c(OC)c3)nc2=O)cc1 | 47.8%
Cc1ccc2oc(=O)cc(-c3sc(N4CCCCC4)nc3-c3ccccc3)c2c1 | 58%
Nc1c2c(nc3ccc(Cl)cc13)CC(c1ccc(O)cc1)CC2=O (stereo unspecified) | 60%
O=C1c2ccccc2C(=Cc2ccccc2)c2ccccc21 | 28%
C/C(=N\NC(=O)C(C)SC(C)C(=O)N/N=C(\C)c1cccnc1)c1cccnc1 (stereo unspecified) | 81%
O=C1CCC/C=C\C[C@H]2C=C(Cl)C(=O)/C2=C/C[C@H](CCCCC(F)(F)F)OC(=O)CCC/C=C\C[C@H]2C=C(Cl)C(=O)/C2=C/C[C@H](CCCCC(F)(F)F)O1 | -93.3% [7.5 µM] (active)
O=C1/C(=C\c2ccco2)SC(=S)N1CCc1ccc(O)cc1 | 54%
CCCCC/C(=C\c1ccccc1)C1OC(C)C(C)O1 (stereo unspecified) | 101%
Cc1cc(C=O)c(C)c2c1[nH]c1ccccc12 | 74.3%
